Source: ChEMBL document CHEMBL1157539, “Thousands of chemical starting points for antimalarial lead identification” (Nature, 2010)
In all, about 13,000 compounds were measured (“IFI”: median about 4, highest 2% from about 17 on). The sample as a whole holds a higher share of the highest values than the screen did.

Assay: GSK_TCMDC: Inhibition Frequency Index (IFI). The number of non-kinase HTS assays where a compound showed > 50 % inhibition, expressed as a percentage of the number of such assays in which the compound was tested
Type: functional
With Cc1ccc(C(=O)Nc2ccc(Nc3ccnc4cc(-c5ccccn5)ccc34)cc2O)cc1 the IFI was 10.3%.
COc1cc(C)cc(CN2CCC(Cc3ccccc3)CC2)c1O showed an IFI of 0.84%.
With Cc1cc(NCCC(=O)Nc2ccccc2)nc(NCCOc2ccccc2)n1 the IFI was 4.88%.
In the case of CCN(CC)CCOc1ccc(NC(=O)c2oc3ccccc3c2C=Cc2ccccc2)cc1, the IFI is reported as 18.5%.
Molecule O=c1[nH]ccc2nc(N[C@@H]3CCNC3)nc(Nc3cccc(S(=O)(=O)N4CCOCC4)c3)c12 has an IFI of 18.2%.
In the case of Cc1ccc(NC(=O)Nc2ccccc2)cc1-c1ccc(C(=O)Nc2ccncc2)cc1, the IFI is reported as 25.7%.
Cc1ccc(NC(=O)c2ccc(Cl)c(Cl)c2)cc1-c1ccc(C(=O)Nc2ccncc2)cc1 gave an IFI of 8.82%.
With COc1ccc2c(OC)cccc2c1CNCCCCCCNCc1c(OC)ccc2c(OC)cccc12 the IFI was 13.7%.
Cc1cc(C(=O)NC2CCN(CC3(c4ccccc4)CCCCC3)CC2)on1 showed an IFI of 6.38%.
For CCn1c(-c2nonc2N)nc2c(-c3cccc(NC(=O)Nc4ccccc4Cl)c3)ncc(OCCCN)c21, the IFI was 18.2%.
In the case of CCc1ccc(CN2CCC(CNC(=O)c3cc(-c4cccc(Cl)c4)cs3)C2)cc1 (centres undefined), the IFI is reported as 8.16%.
In the case of CCN(CC)CCN(Cc1ccc(-c2ccc(C(F)(F)F)cc2)cc1)C(=O)Cn1c(CCc2cccc(F)c2F)nc(=O)c2ccccc21, the IFI is reported as 8.39%.
CCCCCCCN1CC[C@@H](CCCc2ccnc3ccc(OCCCCNC(N)=O)cc23)[C@@H](CC)C1 showed an IFI of 8.76%.
For NCc1cccc(-c2ccc3ccnc(N)c3c2)c1, the IFI was 2.86%.
In the case of CC1CCN(Cc2cccc(C(=O)NCc3ccc(F)c(-c4cccc(CN5CCN[C@@H](C)C5)c4)c3)c2)CC1, the IFI is reported as 5.04%.
With CN1CCC(N2CCN(Cc3cccc(-c4ccc(-c5nc6cc(C(F)(F)F)ccc6[nH]5)cc4)c3)CC2)CC1 the IFI was 9.72%.
With CN(C)CC(=O)Nc1ccc(-c2ccc3ccnc(N)c3c2)cc1 the IFI was 7.95%.
Molecule COc1ccc2nc(NC(N)=NC(=O)Nc3ccccc3)nc(C)c2c1 has an IFI of 0.81%.
Work on Cc1ccc(-c2nn3c(O)c4c(nc3c2C)CCCC4)cc1 yielded an IFI of 0.88%.
CCC(C)c1ccc(NC(=O)c2ccc(S(=O)(=O)Nc3ccc(OC)c(N4CCN(CC5CC5)CC4)c3)cc2)cc1 (centres undefined) gave an IFI of 13.6%.
In the case of CN(C)c1ccc(CN2CCC(NC(=O)c3ccc(-c4cccc(C(F)(F)F)c4)s3)CC2)cc1, the IFI is reported as 17.2%.
Molecule Cc1c(Cl)cccc1N=C(S)NN=Cc1ccccn1 has an IFI of 6.3%.
In the case of CCCCCNC(=N)c1ccc(OCCCCCOc2ccc(C(=N)NCCCCC)cc2)cc1, the IFI is reported as 5%.
In the case of CNC(=O)C1Cc2c([nH]c3cc(Br)ccc23)C2(CCN(CCc3ccccc3)CC2)N1 (centres undefined), the IFI is reported as 7.86%.
Work on COc1cccc(C(=O)Nc2ccc(Nc3nc(C)cc(N(C)C)n3)cc2)c1OC yielded an IFI of 7.14%.
CCOc1cc(N)c2nc3ccc([N+](=O)[O-])cc3cc2c1 gave an IFI of 6.47%.
With CCCCOc1ccc(-c2nc3ccccc3[nH]2)cc1 the IFI was 2.14%.
Molecule COc1cccc(NC(=O)c2cc(Br)cc(N3CCN(c4ccncc4)CC3)c2)c1 has an IFI of 12.5%.
Molecule CC(C)COc1ccc(Cl)cc1Cc1ccc(-c2nc3c(F)cccc3[nH]2)o1 has an IFI of 15.5%.
Work on COc1cc(NCC(C)CNCc2cn(Cc3ccccc3)c3ccccc23)nc2ccccc12 (centres undefined) yielded an IFI of 7.19%.
For CN(Cc1cccc(F)c1)C1CCN(c2cc(NC(=O)c3ccc(F)cc3)ccn2)CC1, the IFI was 0%.
C[C@H](Cc1ccc(C[C@@H](C)NC[C@H](O)c2cccc(Cl)c2)cc1)NC[C@H](O)COc1ccccc1 showed an IFI of 7.91%.
For CN(C)Cc1cccc(-c2cc3c(-c4cnn(C)c4)c(Cl)cnc3[nH]2)c1, the IFI was 22.2%.
COc1ccc(CCNc2nc(NCc3ccccc3)c3cc(OC)c(OC)cc3n2)cc1OC gave an IFI of 5.84%.
With c1ccc2c(NCCCCCCCNc3ccnc4ccccc34)ccnc2c1 the IFI was 11.3%.
Work on OCC1CCN(Cc2cccc(-c3cccc(-c4nc5cc(C(F)(F)F)ccc5[nH]4)c3)c2)CC1 yielded an IFI of 5.83%.
In the case of CC1(C)NC(=N)NC(=N)N1OCC=Cc1ccccc1, the IFI is reported as 3.57%.
Molecule CCn1c(-c2nonc2N)nc2c(-c3cccc(Cl)c3)ncc(OCCCNCCc3c[nH]cn3)c21 has an IFI of 7.69%.
With Cc1cc(=NN=Cc2ccc(Cl)cc2)c2ccccc2[nH]1 the IFI was 0.7%.
CCCNS(=O)(=O)c1ccc(NC(=O)C(C)Oc2ccc([N+](=O)[O-])cc2)cc1 (centres undefined) gave an IFI of 17.5%.
Cc1ccc(OCC2CCN(c3ncc(C(=O)NC4CC4)cc3Cl)CC2)cc1 gave an IFI of 0%.
With COc1ccc2nccc(N3CCN(CCNCc4ccc5c(n4)NC(=O)CO5)CC3)c2c1 the IFI was 3.73%.
Work on O=C(Nc1ccccc1)N(Cc1ccc(-c2ccc(CNC3CCCC3)cc2)cc1)C1CCN(Cc2ccccc2)CC1 yielded an IFI of 4.9%.
Work on COCCN1CCN(Cc2ccc(-c3ccc(-c4nc5cc(F)ccc5[nH]4)cc3)cc2)CC1 yielded an IFI of 4.9%.
For Cc1[nH]c(C)c(-c2ccc(-c3ccc(Cl)cc3)cc2)c(=O)c1Cl, the IFI was 0.76%.
CC(C)C[C@H](NC(=O)c1cc2ccccc2s1)C(=O)N[C@H]1CCN(Cc2ccc(OC[C@@H]3CCCN3C)c(Cl)c2)C1 showed an IFI of 6.67%.
With Cc1cccc(-c2nn(-c3ccccc3)c3[nH]c(=O)c(CN4CCSCC4)cc23)c1 the IFI was 1.82%.
In the case of CC(C)(C)c1ccc(C(=O)Nc2cccc(Nc3c(C(=O)NCc4cccc(C(F)(F)F)c4)cnc4c(O)cccc34)c2)cc1, the IFI is reported as 3.68%.
N=C(N)Nc1nccc(NCc2ccccc2)n1 showed an IFI of 5.3%.
Molecule COc1ccc(CNCc2ccc(-c3ccc(-c4nc5cccc(C)c5[nH]4)cc3)cc2)cc1 has an IFI of 13.1%.
FC(F)(F)COc1ccc2ccccc2c1CNCCCCCCNCc1c(OCC(F)(F)F)ccc2ccccc12 showed an IFI of 14.9%.
Clc1cccc(Nc2ccc3c(N4CCCCC4)ncnc3n2)c1 gave an IFI of 8.33%.
Work on Cc1cc(N[C@@H](Cc2ccccc2)C(=O)NC2CCCC2)nc(NCC2CCCCC2)n1 yielded an IFI of 26.2%.
Work on CCCCNc1cc(NCCCC)c2c(n1)[nH]c1ccccc12 yielded an IFI of 19.4%.
Work on CC(C)(C(=O)Nc1ccc(C2CCC(NCC3CC3)CC2)c(Cl)c1)c1cccc(OC(F)F)c1 (centres undefined) yielded an IFI of 23.4%.
Molecule COc1cccc(CCc2ccc(O)c3c2C[C@H]2C[C@H]4[C@H](N(C)C)C(O)=C(C(N)=O)C(=O)[C@@]4(O)C(O)=C2C3=O)c1 has an IFI of 8.41%.
Molecule CCC(C)c1ccc(NC(=O)Nc2ccnc3ccccc23)cc1 (centres undefined) has an IFI of 10.2%.
Molecule Cc1[nH]c(C)c(-c2ccc(OCCSc3ccncc3)cc2)c(=O)c1Br has an IFI of 3.7%.
Work on O=C(Oc1ccc(Cl)cc1C(=O)Nc1ccc([N+](=O)[O-])cc1Cl)c1ccccc1 yielded an IFI of 22.4%.
For N=C1N=C(N)NC2(CCCCC2)N1OCCCOc1cccc2ccccc12, the IFI was 9.16%.
In the case of CCCOc1ccc(CCNCCCCNCCc2ccc(OCCC)c3ccccc23)c2ccccc12, the IFI is reported as 12.5%.
Molecule CCN(CCCN1CCCCC1)c1cc(C)nc(Nc2ccc(Cl)cc2C)n1 has an IFI of 5%.
For Cc1ccc(NC(=O)Nc2cccc(Cl)c2)cc1-c1ccc(C(=O)Nc2ccncc2)cc1, the IFI was 25.4%.
CO/C(=C\C=C\c1cc2cc(Cl)c(Cl)cc2[nH]1)C(=O)NCCCNC12CC3CC(CC(C3)C1)C2 gave an IFI of 21.1%.
For CC(C)(C)N1CCC(N(Cc2ccc(-c3ccc(C(F)(F)F)cc3)cc2)C(=O)Cn2c(CCc3cccc(F)c3F)nc(=O)c3cccnc32)CC1, the IFI was 16.7%.
CCN(CC)CCCC(C)Nc1ccnc2ccc(OC)cc12 (centres undefined) gave an IFI of 0.73%.
Work on CC(C)(C)c1ccc(C(=O)Nc2ccc3nc4c(c(N)c3c2)CCCC4)cc1 yielded an IFI of 4.9%.
Work on CC(C)CNCc1ccc(OCc2cccc(COc3ccc(CNCC(C)C)cc3I)c2)c(I)c1 yielded an IFI of 8.89%.
Cc1cc(N[C@@H](Cc2ccccc2)C(=O)NC2CCCC2)nc(NCc2ccccc2C)n1 showed an IFI of 4.88%.
Cc1cccc(C)c1N1CCN(C2CCC(NC(=O)c3cc4ccccc4[nH]3)CC2)CC1 (centres undefined) gave an IFI of 13.2%.
In the case of Cc1ccc(NC(=O)Nc2ccc(Cl)c(C(F)(F)F)c2)cc1-c1ccc(C(=O)NCCN2CCOCC2)cc1, the IFI is reported as 13.2%.
Work on Clc1ccc(CNc2ccnc(NCc3cccnc3N3CCCC3)n2)c(Cl)c1 yielded an IFI of 16.7%.
For Nc1ccc(-c2ccc3ccnc(N)c3c2)cc1, the IFI was 9.09%.
For Nc1nccc2ccc(-c3ccnc(NCc4cccnc4)n3)cc12, the IFI was 5.56%.
For CCCCOc1c(CCNCCCCNCCc2cc(F)c3ccccc3c2OCCCC)cc(F)c2ccccc12, the IFI was 19.6%.
Molecule CCN(CC)CCN(Cc1ccc(-c2ccc(C(F)(F)F)cc2)cc1)C(=O)Cn1c(SCc2ccc(F)cc2)cc(=O)c2ccccc21 has an IFI of 7.64%.
In the case of CC(Cc1ccc(OCCN2CCN(c3cccc(Cl)c3)CC2)cc1)NCC(O)c1cccc(C(F)(F)F)c1 (centres undefined), the IFI is reported as 17.2%.
CCOc1cc2ncnc(Nc3ccc(OCc4c(Cl)cccc4Cl)c(OC)c3)c2cc1OCC gave an IFI of 0%.
With CCCC(C(=O)OCCNC)(c1ccccc1)c1ccccc1 the IFI was 3.6%.
In the case of O=C(Nc1ccccc1)N(Cc1ccc(-c2cccc(CNC3CCCC3)c2)cc1)C1CCN(Cc2ccccc2)CC1, the IFI is reported as 7.04%.
Work on CC1(C)NC(N)=NC(=N)N1OCCCCOc1ccccc1 yielded an IFI of 2.17%.
For CC1(C(=O)Nc2ccc([N+](=O)[O-])cc2O)CC2c3ccccc3C1c1ccccc12 (centres undefined), the IFI was 17.4%.
With COc1cc(NCCCCNc2ccc(Cl)c(Cl)c2)nc2ccccc12 the IFI was 26.5%.
Work on COc1cccc(CCNc2nc(NCc3ccccc3)c3cc(OC)c(OC)cc3n2)c1 yielded an IFI of 5.93%.
Cc1cc(=NN=Cc2ccc(F)cc2)c2cc(F)ccc2[nH]1 showed an IFI of 2.86%.
Molecule CC1(CCc2ccccc2)N=C(N)N(Cc2ccccc2)C(=O)C1c1ccc(Cl)c(Cl)c1 (centres undefined) has an IFI of 19.2%.
Nc1nccc2ccc(-c3ccsc3)cc12 showed an IFI of 10.1%.
Work on COc1ccc(O)c(C(=O)c2cc(C#N)c(=O)n(-c3ccc(Oc4ccccc4)cc3)c2)c1 yielded an IFI of 3.52%.
COc1ccccc1C1CCN(C2CCC(NC(=O)/C=C/c3ccc4c(c3)OC(F)(F)O4)CC2)CC1 (centres undefined) gave an IFI of 9.84%.
With CCN(CC)CCCC(C)Nc1c(-c2ccc(OC)cc2)cnc2ccccc12 (centres undefined) the IFI was 0%.
Work on Cc1cc(N[C@@H](Cc2ccccc2)C(=O)NCc2cccc(F)c2)nc(NCCc2cccs2)n1 yielded an IFI of 12.8%.
Work on CS(=O)(=O)c1ccc2c(c1)CCN(CCC1CCC(NC(=O)c3cc4cccc(Br)c4[nH]3)CC1)CC2 (centres undefined) yielded an IFI of 7.59%.
Oc1ccc(CCCNc2nc(NCc3ccccc3-c3ccccc3)nc(NC3CCNCC3)n2)cc1 gave an IFI of 15.2%.
Molecule CN1CCN(c2ccc(Nc3nccc(-c4c(-c5cccc(NC(=O)c6c(F)cccc6F)c5)nn5ccccc45)n3)cc2)CC1 has an IFI of 9.35%.
